Unmarked numbers belong to inactive results.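 The calls were made as follows: active = MAPPIT score above the 99th percentile of random reference set scores in the same batch; inactive = at or below it.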
What was measured:
Experiment in all cases: MAPPIT interaction score (arbitrary units); higher = stronger binary interaction signal, active = hit call of the paper
CG12963 = conditions: MAPPIT configuration: N-N; pair source set: Curagen_high_conf
CG12576 = conditions: MAPPIT configuration: N-C; pair source set: screen_4
CG30355 = conditions: MAPPIT configuration: N-C; pair source set: screen_4
Vha16-2 = conditions: MAPPIT configuration: N-C; pair source set: screen_3
CG12343 = conditions: MAPPIT configuration: N-N; pair source set: DPIM
CG12567 = conditions: pair source set: RRS
CG14664 = conditions: pair source set: RRS
DIP1 = conditions: MAPPIT configuration: N-N; pair source set: screen_2
GstZ2 = conditions: pair source set: RRS
CG12470 = conditions: MAPPIT configuration: N-N; pair source set: Curagen_low_conf
Eb1 = conditions: MAPPIT configuration: N-N; pair source set: screen_1
SmydA-3 = conditions: MAPPIT configuration: N-N; pair source set: screen_2
Sply = conditions: MAPPIT configuration: N-N; pair source set: Finley_Y2H
ben = conditions: MAPPIT configuration: N-N; pair source set: screen_2
hb = conditions: MAPPIT configuration: N-N; pair source set: screen_1
promL = conditions: MAPPIT configuration: N-N; pair source set: screen_2
pzg = conditions: MAPPIT configuration: N-N; pair source set: Curagen_high_conf
spin = conditions: MAPPIT configuration: N-N; pair source set: screen_1
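Also: HEK293T cells with Epo stimulation, STAT-responsive firefly luciferase reporter, fold induction versus unstimulated cells divided by the larger fold induction of two negative controls lacking either bait or prey.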

B1: csw (protein)
chain: MSSRRWFHPTISGIEAEKLLQEQGFDGSFLARLSSSNPGAFTLSVRRGNEVTHIKIQNNGDFFDLYGGEKFATLPELVQYYMENGELKEKNGQAIELKQPLICAEPTTERWFHGNLSGKEAEKLILERGKNGSFLVRESQSKPGDFVLSVRTDDKVTHVMIRWQDKKYDVGGGESFGTLSELIDHYKRNPMVETCGTVVHLRQPFNATRITAAGINARVEQLVKGGFWEEFESLQQDSRDTFSRNEGYKQENRLKNRYRNILPYDHTRVKLLDVEHSVAGAEYINANYIRLPTDGDLYNMSSSSESLNSSVPSCPACTAAQTQRNCSNCQLQNKTCVQCAVKSAILPYSNCATCSRKSDSLSKHKRSESSASSSPSSGSGSGPGSSGTSGVSSVNGPGTPTNLTSGTAGCLVGLLKRHSNDSSGAVSISMAEREREREREMFKTYIATQGCLLTQQVNTVTDFWNMVWQENTRVIVMTTKEYERGKEKCARYWPDEGRSEQFGHARIQCVSENSTSDYTLREFLVSWRDQPARRIFHYHFQVWPDHGVPADPGCVLNFLQDVNTRQSHLAQAGEKPGPICVHCSAGIGRTGTFIVIDMILDQIVRNGLDTEIDIQRTIQMVRSQRSGLVQTEAQYKFVYYAVQHYIQTLIARKRAEEQSLQVGREYTNIKYTGEIGNDSQRSPLPPAISSISLVPSKTPLTPTSADLGTGMGLSMGVGMGVGNKHASKQQPPLPVVNCNNNNNGIGNSGCSNGGGSSTTSSSNGSSNGNINALLGGIGLGLGGNMRKSNFYSDSLKQQQQREEQAPAGAGKMQQPAPPLRPRPGILKLLTSPVIFQQNSKTFPKT
In the case of B1, the MAPPIT interaction score (CG12963) is reported as -0.144.

B2: Cys (protein)
chain: MNVVKSLCILGLVLVSLIATQAADEQVVGGVSQLEGNSRKEALELLDATLAQLATGDGPSYKAINVTSVTGQVVAGSLNTYEVELDNGSDKKQCTVKIWTQPWLKENGTNIKIKCSGDDGELDRTW
With B2 the MAPPIT interaction score (CG12576) was -0.0839, the MAPPIT interaction score (CG30355) was 2.13 and the MAPPIT interaction score (Vha16-2) was 0.0929.

B3: CG8745 (protein)
chain: MPFAHEQLNLVASEQLSKTETIKLRNQHIGQACQLFYRSDPLKIVRGQGQYMFDEEGTRYLDCINNVAHVGHCHPEVVRAGALQMATISTNNRFLHDELVQCARTLTSKMPEPLSVCFFVNSGSEANDLALRLARNFTKRQDVITLDHAYHGHLQSVMEVSPYKFNQPGGEAKPDYVHVAPCPDVYGGKFTDKMYPDADMGALYAQPIEEICQKQLAKGQGVAAFIAESLQSCGGQILPPAGYFQAVYDAVRSAGGVCIADEVQVGFGRVGSHYWAFETQNVIPDIVCVAKPMGNGHPVGAVVTTPEIAQAFHATGVAYFNTYGGNPVSCAIANAVMRVIEEEGLQQKALVLGDYLLEECNRLKQEFECIGDVRGAGLFVGIELVQDRKERIPDKKAAHWVVNRMKQLHRVLVSSDGPNDNVIKLKPPMCFNRENADEFLLGFRECLTAVMQERLASATSAAMAATSGVIATATETLANKTKLFERQDRLIKSV
Binder B3 has an MAPPIT interaction score (CG12343) of 0.219.

B4: Adar (protein)
chain: MKFDSRVMLNSANNNSPQHPVSAPSDINMNGYNRKLPQKRGYEMPKYSDPKKKMCKERIPQPKNTVAMLNELRHGLIYKLESQTGPVHAPLFTISVEVDGQKYLGQGRSKKVARIEAAATALRSFIQFKDGAVLSPLKPAGNLDFTSDEHLENGIENLSSSKMFEIIQTMLTEKLSNPTSLEQPTFCMSQNVSKSAITVDGQKKVPDKGPVMLLYELFNDVNFECINIDGAQNNCRFKMTVTINEKKFDGTGPSKKTAKNAAAKAALASLCNISYSPMVVPQKNVPLPIDDKSSSMELPQIHADTIGRLVLEKFMEVIKGQEAYSRRKVLAGIVMTENMNFCEAKVISVSTGTKCVSGEHMSVNGAVLNDSHAEIVSRRCLLKYLYAQLDLQCNQATAYQSIFVRNTDGQYPYKLKSGVHFHLYINTAPCGDARIFSPHENDTGVDKHPNRKARGQLRTKIESGEGTIPVKSSDGIQTWDGVLQGQRLLTMSCSDKIARWNIVGIQGSLLSSIIEPVYLHSIVLGSLLHPEHMYRAVCGRIEKSIQGLPPPYHLNKPRLALVTSAEPRNQAKAPNFGINWTIGDTELEVVNSLTGRTIGGQVSRITKQAFFVKYGFLMANLPGILVRKVTTDYGQTKANVKDYQIAKLELFSAFKREDLGSWLKKPIEQDEFGLAE
With B4 the MAPPIT interaction score (CG12567; MAPPIT configuration: N-C) was 0.742, the MAPPIT interaction score (CG12567; MAPPIT configuration: N-N) was 1.87 and the MAPPIT interaction score (CG14664; MAPPIT configuration: N-C) was -0.248. It also gave an MAPPIT interaction score (CG14664; MAPPIT configuration: N-N) of 0.297, an MAPPIT interaction score (DIP1) of -0.0973 and an MAPPIT interaction score (GstZ2; MAPPIT configuration: N-C) of 0.124. It also gave an MAPPIT interaction score (GstZ2; MAPPIT configuration: N-N) of -0.194.

B5: sinah (protein)
chain: MSVRNSRPQLSWPERVSPQRTIDTPTASGEMLTRRQSAPALVVPPEETTHVVVVKRQSPDAAAAGELVPSRRKDSVAVQSGIVATGPLDTTRSGARDDFLMALLECPVCFGYIMPPIMQCPRGHLICSTCRSKLTICPVCRVFMTNIRSLAMEKVASKLIFPCKHSHFGCRARLSYAEKTKHEEDCECRPYFCPYPDDKCSWQGPLRDVYQHLMSSHENVITMEGNDIIFLATNVNLEGALDWTMVQSCHGRHFLLSLEKINLGEDCQQYFTACRMIGSMKDAAEFVYNISLEAYNRTLRWQSKPRSIRENFSSFTNADFLVLNKHTVELFSEDGNLALNVVIRKVEERTN
With B5 the MAPPIT interaction score (CG12470) was 2.95 (active), the MAPPIT interaction score (Eb1) was -0.0985 and the MAPPIT interaction score (SmydA-3) was 0.15. The MAPPIT interaction score (Sply) was 1.41, the MAPPIT interaction score (ben) was 1.2 and the MAPPIT interaction score (hb) was -0.281. For the same binder, the MAPPIT interaction score (promL) was 0.506, the MAPPIT interaction score (pzg) was -1 and the MAPPIT interaction score (spin) was 0.564.

Source: the supplement of paper PMC10105736
